# From PubChem BioAssay AID568 (Sanford-Burnham Center for Chemical Genomics, 2006)
# The whole screen tested about 83,000 compounds, of which fewer than 10 were called active. Only a sample is shown. Potency and affinity values are given separately. Values without a mark were called inactive. How the calls were made is not given here.
# Biological target: Heat shock cognate 71 kDa protein (Homo sapiens) (UniProt P11142)
# Experiment: small molecules displacing fluorescent ligand from Hsc70 – biochemical, fluorescence polarization, primary screen (AID 568)
# Conditions: mP, at 20 µM, hits give high values
# Chain of Heat shock cognate 71 kDa protein (Homo sapiens) (P11142 whole entry, looked up): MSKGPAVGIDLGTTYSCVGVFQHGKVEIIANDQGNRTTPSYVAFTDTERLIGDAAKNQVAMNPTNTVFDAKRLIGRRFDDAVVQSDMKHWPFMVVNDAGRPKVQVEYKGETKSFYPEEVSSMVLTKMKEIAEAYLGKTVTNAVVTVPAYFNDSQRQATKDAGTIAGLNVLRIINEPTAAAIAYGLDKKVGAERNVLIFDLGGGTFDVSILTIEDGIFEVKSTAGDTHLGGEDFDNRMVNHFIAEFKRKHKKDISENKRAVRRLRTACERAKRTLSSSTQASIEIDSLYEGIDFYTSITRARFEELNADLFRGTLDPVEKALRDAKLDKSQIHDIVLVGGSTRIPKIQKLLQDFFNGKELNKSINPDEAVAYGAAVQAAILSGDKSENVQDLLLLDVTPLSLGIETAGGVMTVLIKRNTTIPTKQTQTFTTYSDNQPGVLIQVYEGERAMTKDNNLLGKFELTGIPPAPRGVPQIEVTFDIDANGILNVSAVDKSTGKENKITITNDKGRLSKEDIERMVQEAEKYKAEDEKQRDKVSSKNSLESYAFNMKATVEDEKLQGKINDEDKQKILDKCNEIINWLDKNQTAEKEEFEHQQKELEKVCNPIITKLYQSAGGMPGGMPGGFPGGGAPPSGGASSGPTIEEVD
# Chain of Heat shock cognate 71 kDa protein (Homo sapiens) (P11142 whole entry, looked up): as above
row,SMILES,displacement [%]
1,O=C(Nc1cccc(Cl)c1N1CCCC1)c1cc2ccccc2o1,-2.4
2,CCOC(=O)C1=NN(c2ccccc2)C2(S1)SC(C(C)=O)=C(C)N2c1ccccc1 (configuration not stated),3.4
3,Cc1noc(C)c1CSc1nnc2cc(C)c3ccccc3n12,-6.7
4,Cc1ccc(C(=O)NCc2occc2C(=O)O)o1,2.4
5,CCn1c2ccccc2c2nnc(SCC(=O)Nc3ncccn3)nc21,5.9
6,COc1ccc(S(=O)(=O)NCC(=O)N(CC(=O)NCC2CCCO2)c2c(C)cccc2C)cc1 (configuration not stated),-3.5
7,O=C(Nc1ccncc1)c1cc(F)cc(F)c1,3.6
8,c1ccc2sc(N3CCN(Cc4nnnn4CC4CCCO4)CC3)nc2c1 (configuration not stated),1.7
9,Cn1c(SCc2ccc(F)cc2)nnc1-c1cccs1,-5
10,CCOc1ccc(C(C#N)N2CCOCC2)cc1OC (configuration not stated),-4.5
11,CCCCN(C(=O)c1cc(OC)c(OC)c(OC)c1)C1=CC2CCC(C1)N2C (configuration not stated),-2.2
12,Cc1nn(-c2ccccn2)c2nc(-c3cccs3)cc(C(=O)N3CCOCC3)c12,0.1
13,Cn1c(SCC(=O)NCc2ccc3c(c2)OCO3)nnc1-c1cccs1,-4.3
14,COc1ccc(-c2nc(C)c(C(C)=O)n2O)cc1,3.1
15,COC(=O)c1ccc(OCC(=O)c2ccccc2OC)cc1,2.4
16,CCOC(=O)c1ccc2nc(NC(=O)c3cccs3)sc2c1,-11.3
17,O=C(c1cccc(S(=O)(=O)N2CCCCC2)c1)N1CCN(S(=O)(=O)c2ccc(F)cc2)CC1,7.4
18,N#Cc1ccccc1NC(=O)CSc1nnc(-c2ccccc2O)n1-c1ccccc1,-3.5
19,CCN(CC)S(=O)(=O)c1cccc(C(=O)Nc2cccnc2)c1,4.9
20,CCOC(=O)c1cccc(N2C(=O)C3C(C(=O)NC4CC4)C4(C)C=CC3(O4)C2C(=O)NC(C)(C)C)c1 (configuration not stated),0.8
21,COc1ccc(NC(=O)CSc2nc3ccccc3c(=O)n2CCNC(C)=O)cc1,1

row,SMILES,displacement [%]
1,CC(C)c1ccc(-c2nnn(Cc3nc4ccccc4s3)n2)cc1,7.9
2,CC1=C(C(=O)N2CCOCC2)C(c2cccs2)NC(=O)N1 (configuration not stated),1.5
3,Cc1c(NC2=NC(C)(C)Cc3ccccc32)c(=O)n(-c2ccccc2)n1C,-0.6
4,CCc1ccccc1NC(=O)N[C@@H](C)C(=O)O,4.3
5,CCCCNC(=S)NNC(=O)c1ccco1,4
6,CC1=C(C(=O)OC(C)C)C(c2c[nH]c3ccccc23)n2ncnc2N1 (configuration not stated),4.3
7,CNS(=O)(=O)c1cccc2cccnc12,5.1
8,Cc1ccc(C)c(-n2c(SCC(=O)NCC3CCCO3)nnc2-c2ccoc2C)c1 (configuration not stated),-2.3
9,O=C1C2C3C=CC(C3)C2C(=O)N1c1ccc2ccccc2n1 (configuration not stated),6.3
10,CCOC(=O)c1c(NC(=O)CSc2nnc(-c3cccnc3)o2)sc2c1CCC2,-5
11,Cn1c(CNC(=O)c2cccs2)nnc1SCC(=O)Nc1ccc(Cl)cc1,1.1
12,COc1ccc(Br)cc1CNC(=O)CCc1nc(-c2ccccc2F)no1,0
13,COC(=O)c1[nH]nc2c1C(=O)N(C1CCCCC1)C2=O,2.9
14,CCCC1CCC(C2=N/C(=C\c3ccc(OC)c(OC)c3)C(=O)O2)CC1 (configuration not stated),-5
15,Cn1c(CCN2CCN(c3ccccc3)CC2)nc2cc(NC(=O)c3ccco3)ccc21,0.4
16,O=C(COC(=O)c1cccnc1)c1ccc(Cl)c(Cl)c1,-1.2
17,CCn1c(COc2ccccc2C)nnc1SCC(=O)CC(=O)Nc1ccccc1,2.2
18,CN(Cc1ccccc1)C(=O)c1ccc2c(c1)OCCO2,0.2
19,Cn1cc(S(=O)(=O)CC(=O)Nc2ccc3c(c2)OCCO3)c2ccccc21,7.1
20,NC(=O)c1ccccc1N/C=C/C(=O)c1ccco1,5.3
21,CCN1CCN(CCCNC(=O)C2CCCN(c3nnc(-n4cccc4)s3)C2)CC1 (configuration not stated),7

row,SMILES,displacement [%]
1,Cc1ccc2oc(=O)c3cnn(CC(=O)NCCN4CCOCC4)c3c2c1,2.8
2,Cc1c(C(=O)O)oc2ccc(S(=O)(=O)NCc3ccccc3)cc12,-0.1
3,COc1ccc(C(c2nnnn2Cc2cccs2)N2CCN(c3ccccc3F)CC2)cc1 (configuration not stated),-2.2
4,CC(=O)NCCn1c(SCC(=O)NCCC2=CCCCC2)nc2ccccc2c1=O,-4.3
5,Cc1cc(C)cc(N(C(=O)c2ccc3c(c2)OCO3)C2C=CS(=O)(=O)C2)c1 (configuration not stated),-3.3
6,CCN(CC)S(=O)(=O)c1ccc(-c2nnc(SCc3nnc(-c4ccc(C)cc4)o3)n2CC)cc1,-2.9
7,CC(C)(C)C(=O)CNS(=O)(=O)c1ccc(S(=O)(=O)NC2CCCC2)cc1,2.7
8,Cc1ccc(OC(C)C)c(CN(CCO)CCO)c1,-3.1
9,COc1ccc(S(=O)(=O)N2CCSC2c2ccc(N)cc2)cc1 (configuration not stated),2.5
10,CSc1nn(CCc2ccncc2)c(=S)s1,-0.7
11,COc1cc(NC(=O)c2cc(C)on2)cc(OC)c1OC,8
12,N#C/C(=C\Nc1ccc2c(c1)OCCO2)c1nc2ccccc2[nH]1,-23.3
13,CC(C)c1[nH]nc2c1C(Cc1ccccc1)C(C#N)=C(N)O2 (configuration not stated),5.2
14,COc1ccccc1N1CCN(C(=O)c2c(-c3ccccc3Cl)noc2C)CC1,-6.4
15,CC(=O)Nc1ccc(S(=O)(=O)Nc2cccc(N(C)S(C)(=O)=O)c2)cc1,-0.7
16,CCOc1ccc(S(=O)(=O)Nc2ccccc2SC)cc1,-1.7
17,NC(=O)c1ccsc1NC(=O)COc1ccccc1,9.1
18,COC(=O)c1c(NS(C)(=O)=O)sc2c1CCCC2,3.6
19,COc1ccc(NC(=O)CCn2nc(C)cc2C)cc1,-4.3
20,O=C(CSc1nnc(Cn2c(=O)sc3ccccc32)n1CCc1ccccc1)N1CCCC1,1.9
